Structures can show the parent of a compound that is named as a salt.
System: Danio rerio larvae (5 dpf)
Assay: optomotor response to red moving lines, difference vs DMSO (percentage points (treated minus DMSO)); higher = more of the behaviour than the DMSO vehicle control
Details: 10 µM; exposure time: 3 h pre-incubation + 3 h imaging
Method: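 5-dpf wild-type zebrafish larvae were imaged in 96-well plates. They were treated with 190 Tocris FDA-approved drugs at 10 µM (1 µl/ml DMSO) for 3 h before and 3 h during imaging at 28.5 °C, 48 larvae per drug. Automated image analysis gave % time moving and optomotor responses. Values are drug group mean minus DMSO vehicle mean (n=844), in percentage points, for 10 behaviours.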

Compared with `CC[C@H]1OC(=O)[C@H](C)[C@@H](O[C@H]2C[C@@](C)(OC)[C@@H](O)[C@H](C)O2)[C@H](C)[C@@H](O[C@@H]2O[C@H](C)C[C@H](N(C)C)[C@H]2O)[C@](C)(O)C[C@@H](C)CN(C)[C@H](C)[C@@H](O)[C@]1(C)O` [Azithromycin], `COc1cc([C@@H]2c3cc4c(cc3[C@@H](O[C@@H]3O[C@@H]5CO[C@@H](C)O[C@H]5[C@H](O)[C@H]3O)[C@H]3COC(=O)[C@H]23)OCO4)cc(OC)c1O` [Etoposide] is higher in “optomotor response to red moving lines” value: -11.1 for the first, 2.25 for the second.

First: CCc1nc(N)nc(N)c1-c1ccc(Cl)cc1 [Pyrimethamine]
Second: Clc1ccc(COC(Cn2ccnc2)c2ccc(Cl)cc2Cl)c(Cl)c1 (stereo not given) [Miconazole nitrate]
The “optomotor response to red moving lines” value of the first is higher: 8.52 for the first, -8.36 for the second.

First: Nc1nc(NC2CC2)c2ncn([C@H]3C=C[C@@H](CO)C3)c2n1 [Abacavir hemisulfate]
Second: Nc1ncn([C@H]2C[C@H](O)[C@@H](CO)O2)c(=O)n1 [Decitabine]
The “optomotor response to red moving lines” value of the first is higher: -1.56 for the first, -3.68 for the second.

Going from `CCCC1O[C@@H]2C[C@H]3[C@@H]4CCC5=CC(=O)C=C[C@]5(C)[C@H]4[C@@H](O)C[C@]3(C)[C@]2(C(=O)CO)O1` (stereo not given in full) [Budesonide] to `CC(C)C(=O)OCC(=O)[C@@]12O[C@H](C3CCCCC3)O[C@@H]1C[C@H]1[C@@H]3CCC4=CC(=O)C=C[C@]4(C)[C@H]3[C@@H](O)C[C@@]12C` [Ciclesonide], the “optomotor response to red moving lines” value falls from 12 to -8.97.

First: Clc1ccc2nsnc2c1NC1=NCCN1 [Tizanidine hydrochloride]
Second: CN[C@H]1CC[C@@H](c2ccc(Cl)c(Cl)c2)c2ccccc21 [Sertraline hydrochloride]
The “optomotor response to red moving lines” value of the first is lower: 18.1 for the first, 21.6 for the second.

Compared with `COc1ccc(C[C@@H](C)NC[C@H](O)c2ccc(O)c(NC=O)c2)cc1` [Arformoterol tartrate], `OCc1cc(C(O)CNCCCCCCOCCCCc2ccccc2)ccc1O` (stereo not given) [Salmeterol xinafoate] is higher in “optomotor response to red moving lines” value: -7.51 for the first, 5 for the second.

Going from `CCN(CC)CCNC(=O)c1c(C)[nH]c(/C=C2\C(=O)Nc3ccc(F)cc32)c1C` [Sunitinib malate] to `CC(C)c1nc(N(C)S(C)(=O)=O)nc(-c2ccc(F)cc2)c1/C=C/[C@@H](O)C[C@@H](O)CC(=O)O` [Rosuvastatin calcium], the “optomotor response to red moving lines” value rises from -0.697 to 7.07.

First: C#C[C@]1(O)CC[C@H]2[C@@H]3CCC4=CC(=O)CC[C@@H]4[C@H]3CC[C@@]21CC [Levonorgestrel]
Second: C[C@]12CCC(=O)C=C1CC[C@@H]1[C@@H]2[C@@H](O)C[C@@]2(C)[C@H]1CC[C@]2(O)C(=O)CO [Hydrocortisone]
The “optomotor response to red moving lines” value of the first is lower: 4.27 for the first, 13 for the second.

First: C[C@@H]1C[C@H]2[C@@H]3CCC4=CC(=O)C=C[C@]4(C)[C@@]3(F)[C@@H](O)C[C@]2(C)[C@@]1(O)C(=O)CO [Dexamethasone]
Second: CCC(C)(C)C(=O)O[C@H]1C[C@@H](C)C=C2C=C[C@H](C)[C@H](CC[C@@H]3C[C@@H](O)CC(=O)O3)[C@H]21 [Simvastatin]
The “optomotor response to red moving lines” value of the first is higher: -2.54 for the first, -5.54 for the second.

Going from `CCCc1nc(C(C)(C)O)c(C(=O)O)n1Cc1ccc(-c2ccccc2-c2nnn[nH]2)cc1` [Olmesartan] to `CCCCC(=O)N(Cc1ccc(-c2ccccc2-c2nnn[nH]2)cc1)[C@H](C(=O)O)C(C)C` [Valsartan], the “optomotor response to red moving lines” value rises from -10.3 to 7.8.

Going from `Nc1nc2c(ncn2COCCO)c(=O)[nH]1` [Acyclovir] to `Cn1nnc2c(C(N)=O)ncn2c1=O` [Temozolomide], the “optomotor response to red moving lines” value rises from 1.94 to 2.24.

First: CC(C)(C(=O)O)c1ccc(C(O)CCCN2CCC(C(O)(c3ccccc3)c3ccccc3)CC2)cc1 (stereo not given) [Fexofenadine hydrochloride]
Second: Cc1cccc(CN2CCN(C(c3ccccc3)c3ccc(Cl)cc3)CC2)c1 (stereo not given) [Meclizine dihydrochloride]
The “optomotor response to red moving lines” value of the first is higher: 3.62 for the first, -10.1 for the second.

Compared with `Cc1ccc(O)c([C@H](CCN(C(C)C)C(C)C)c2ccccc2)c1` [Tolterodine L-tartrate], `CC(C)N(CCCCOCC(=O)NS(C)(=O)=O)c1cnc(-c2ccccc2)c(-c2ccccc2)n1` [Selexipag] is lower in “optomotor response to red moving lines” value: -0.0985 for the first, -8.23 for the second.

First: COc1c(C)c2c(c(O)c1C/C=C(\C)CCC(=O)O)C(=O)OC2 [Mycophenolic acid]
Second: CCCCNc1cc(C(=O)O)cc(S(N)(=O)=O)c1Oc1ccccc1 [Bumetanide]
The “optomotor response to red moving lines” value of the first is lower: -3.36 for the first, 19.3 for the second.

Compared with `Cc1nc(Nc2ncc(C(=O)Nc3c(C)cccc3Cl)s2)cc(N2CCN(CCO)CC2)n1` [Dasatinib], `O=c1n(CCCN2CCN(c3cccc(Cl)c3)CC2)nc2ccccn12` [Trazodone hydrochloride] is higher in “optomotor response to red moving lines” value: -9.17 for the first, 14.6 for the second.

Compared with `CN1CCN2c3ncccc3Cc3ccccc3C2C1` (stereo not given) [Mirtazapine], `CN(CCOc1ccc(CC2SC(=O)NC2=O)cc1)c1ccccn1` (stereo not given) [Rosiglitazone] is higher in “optomotor response to red moving lines” value: -3.88 for the first, -2.8 for the second.

Going from `Cc1c(-c2ccc(O)cc2)n(Cc2ccc(OCCN3CCCCCC3)cc2)c2ccc(O)cc12` [Bazedoxifene acetate] to `Cc1ccccc1C(=O)Nc1ccc(C(=O)N2CCCC(O)c3cc(Cl)ccc32)c(C)c1` (stereo not given) [Tolvaptan], the “optomotor response to red moving lines” value falls from 9.09 to -7.01.

Compared with `Cc1nnc(C(C)C)n1C1C[C@H]2CC[C@@H](C1)N2CC[C@H](NC(=O)C1CCC(F)(F)CC1)c1ccccc1` (stereo in doubt) [Maraviroc], `O=C(Nc1c(Cl)cncc1Cl)c1ccc(OC(F)F)c(OCC2CC2)c1` [Roflumilast] is higher in “optomotor response to red moving lines” value: -6.34 for the first, 0.247 for the second.

Compared with `Cc1ccc(-c2cc(C(F)(F)F)nn2-c2ccc(S(N)(=O)=O)cc2)cc1` [Celecoxib], `NS(=O)(=O)Cc1noc2ccccc12` [Zonisamide] is higher in “optomotor response to red moving lines” value: -3.89 for the first, 13 for the second.

Going from `N[C@@H]1[C@H]2CN(c3nc4c(cc3F)c(=O)c(C(=O)O)cn4-c3ccc(F)cc3F)C[C@@H]12` [Trovafloxacin mesylate] to `O=C(NCC1CCCCN1)c1cc(OCC(F)(F)F)ccc1OCC(F)(F)F` (stereo not given) [Flecainide acetate], the “optomotor response to red moving lines” value falls from 4.89 to -9.35.

From the supplement of paper PMC9023506
